Results as given in PubChem BioAssay.
Unmarked numbers belong to inactive results. The source made the active and inactive calls. Rule as the data show it, unless noted: active = inhibition above about 36%; inactive = the rest.

Test system: not listed separately
Assay: repression of VP16-driven luciferase reporter – cell-based, luminescence, high throughput, counter-screen for SRC1 inhibitor project (AID 588824; in the data active = inhibition above about 25%)
Details: cell-based VP16 transactivation luciferase luminescence; at 3.6 µM; stronger effect = higher value

Structure (SMILES)	inhibition
COc1ccc(-c2cn[nH]c2-c2ccc(OC)cc2O)cc1	29.9% (active)
CCOc1cc(CNc2ccc3c(c2)OCCO3)cc(Br)c1OCC	20.8%
C=C1C(=O)OC2CC1C(O)CC(C)=CCCC(C)=CC(O)CC2C (centres undefined)	49.7% (active)
CCCC(=O)N1CCN(c2ccc(NC(=O)c3cc4ccccc4o3)cc2Cl)CC1	6.71%
Cn1nc(C(F)(F)F)c(C#N)c1N1CCN(c2ccc(F)cc2)CC1	25.1%
c1csc(C2=Nn3c(nnc3-c3ccncc3)SC2)c1	50.8% (active)
Cc1ccc(S(=O)(=O)c2ccc([N+](=O)[O-])cn2)cc1	-32.7%
Cc1ccc(/C=C2\SC(=S)N(CCCC(=O)NC3CCCC3)C2=O)cc1	14.4%
CN(C)C=Nc1ncc2c3ccccc3n(CCN(C)C)c2c1C#N	33.2% (active)
Cc1nc2c(-c3ccc(Cl)cc3)cnn2c(N)c1-c1ccc(F)cc1	-6.2%
CCn1c2ccccc2c2cnc(N=CN(C)C)c(C#N)c21	21.4%
Cc1c(/C(O)=C2/C(=O)C(=O)N(CCN3CCOCC3)C2c2ccco2)cnn1-c1ccccc1 (centres undefined)	-37.5%
COc1ccc(Nc2ccnc3ccccc23)cc1	26.4% (active)
Cc1nn(C(C)(C)C)c(C)c1/C=N/OC(=O)Nc1ccc(Cl)c(Cl)c1	12%
COc1cc2ccccc2ccc1=NO	32.9% (active)
Clc1ccccc1C1=Nn2c(nnc2-c2ccncc2)SC1	55.2% (active)
C=CCn1c(C)cc(C2=NNC(=NC(C)(C)C)SC2)c1C	-16.9%
Cc1ccc2occ(/C=N/NC(=O)[C@@H](N)Cc3ccccc3)c(=O)c2c1	23.3%
CCOC(=O)c1cccc2c1-c1ccccc1/C2=N/O	23.2%
CCc1ccc(/C=C2\SC(=S)N(CCCC(=O)NCCCN3CCOCC3)C2=O)cc1	8.83%
CCn1c(Oc2ccccc2C)nc2c1c(=O)n(C)c(=O)n2C	30.6% (active)
C(=N\Nc1ccc2ccccc2n1)/c1ccc2c(c1)OCCO2	-11.3%
O=C(O)C1CC=CCC1C(=O)Nc1ccc2c(c1)OCCO2 (centres undefined)	-8.13%
CC1=C(C(=O)OCc2ccc3c(c2)OCO3)C(c2ccc(Cl)cc2)NC(=O)N1 (centres undefined)	74.8% (active)

Test system: transactivating tegument protein VP16 (Human herpesvirus 1)
Assay: compounds suppressing VP16-driven luciferase signal – cell-based, luminescence, single concentration, counter-screen for SRC2 inhibitor project (AID 652007)
Details: cell-based VP16 transactivation luciferase reporter, at 8.9 µM, stronger effect = higher value

Structure (SMILES)	inhibition
O=C1C=CC(=C(c2ccc(O)cc2)c2ccc(O)cc2)C=C1	26.8%
CC1=C(C(=O)OCc2ccc3c(c2)OCO3)C(c2cccc([N+](=O)[O-])c2)NC(=O)N1 (centres undefined)	-0.72%
COc1ccc(-c2cncnc2-c2ccc(OC)cc2O)cc1	14.3%
C=CCN(CC=C)c1ncnc2[nH]ncc12	-8.17%
CCOc1ccc(/C=C2\SC(=S)N(CCCC(=O)NCCCN3CCOCC3)C2=O)cc1	59.8% (active)
O=C(N/N=C/c1cc(Br)ccc1O)C(c1ccncc1)N1CCOCC1 (centres undefined)	11.5%
CCOC(=O)c1cccc(NS(=O)(=O)c2ccc(NC(C)=O)cc2)c1	-6.82%
O=C(NC1CCCCC1)C(c1cccnc1)N(C(=O)CCl)c1cccc(Cl)c1 (centres undefined)	39.6% (active)
Cc1[nH]ccc2c1[nH]c1cc(=O)ccc12	3.4%
Oc1ccc(Nc2ncnc3scc(-c4ccccc4)c23)cc1	-10.2%
CC(C)c1ccc(/C=C2\SC(=S)N(CCC(=O)N3CCCCC3CCO)C2=O)cc1 (centres undefined)	-75%
COc1ccc(C(=O)C(CN2CCOCC2)c2ccccc2)cc1 (centres undefined)	6.4%
Cc1ccc(C)c(N2CCN(C(=O)CCS(=O)(=O)c3ccc4c(c3)NC(=O)CO4)CC2)c1	3.15%
CS(=O)(=O)Nc1ccc(-c2cnc3cccnn23)cc1	-12.1%
Brc1ccc2ncnc(NCc3cccnc3)c2c1	-3.67%
NC(=O)c1sc2nc3c(c(-c4cccs4)c2c1N)CCCCC3	7.38%
COc1ccc(-c2cn[nH]c2-c2ccc(OC)cc2O)cc1	2.11%
CCOc1cc(CNc2ccc3c(c2)OCCO3)cc(Br)c1OCC	-27.7%
C=C1C(=O)OC2CC1C(O)CC(C)=CCCC(C)=CC(O)CC2C (centres undefined)	23.9%
CCCC(=O)N1CCN(c2ccc(NC(=O)c3cc4ccccc4o3)cc2Cl)CC1	35.5% (active)

Structure (SMILES)	inhibition
Cn1nc(C(F)(F)F)c(C#N)c1N1CCN(c2ccc(F)cc2)CC1	-6.8%
c1csc(C2=Nn3c(nnc3-c3ccncc3)SC2)c1	29.6%
Cc1ccc(S(=O)(=O)c2ccc([N+](=O)[O-])cn2)cc1	13%
Cc1ccc(/C=C2\SC(=S)N(CCCC(=O)NC3CCCC3)C2=O)cc1	79.5% (active)
CN(C)C=Nc1ncc2c3ccccc3n(CCN(C)C)c2c1C#N	-1.55%
Cc1nc2c(-c3ccc(Cl)cc3)cnn2c(N)c1-c1ccc(F)cc1	2.27%
CCn1c2ccccc2c2cnc(N=CN(C)C)c(C#N)c21	-28.4%
Cc1c(/C(O)=C2/C(=O)C(=O)N(CCN3CCOCC3)C2c2ccco2)cnn1-c1ccccc1 (centres undefined)	-7.38%
COc1ccc(Nc2ccnc3ccccc23)cc1	-20.9%
Cc1nn(C(C)(C)C)c(C)c1/C=N/OC(=O)Nc1ccc(Cl)c(Cl)c1	63% (active)
COc1cc2ccccc2ccc1=NO	19.7%
Clc1ccccc1C1=Nn2c(nnc2-c2ccncc2)SC1	7.16%
C=CCn1c(C)cc(C2=NNC(=NC(C)(C)C)SC2)c1C	17.8%
Cc1ccc2occ(/C=N/NC(=O)[C@@H](N)Cc3ccccc3)c(=O)c2c1	4.17%
CCOC(=O)c1cccc2c1-c1ccccc1/C2=N/O	-10.8%
CCc1ccc(/C=C2\SC(=S)N(CCCC(=O)NCCCN3CCOCC3)C2=O)cc1	82.6% (active)
CCn1c(Oc2ccccc2C)nc2c1c(=O)n(C)c(=O)n2C	14.5%
C(=N\Nc1ccc2ccccc2n1)/c1ccc2c(c1)OCCO2	44.3% (active)
O=C(O)C1CC=CCC1C(=O)Nc1ccc2c(c1)OCCO2 (centres undefined)	-13.1%
CC1=C(C(=O)OCc2ccc3c(c2)OCO3)C(c2ccc(Cl)cc2)NC(=O)N1 (centres undefined)	29.9%
